# Assay results as given in the supplement of paper PMC12494721.
# Counter-ions that a name gives are not always drawn.
# How the values were obtained:
# Settings in all cases: incubation time: 27 h, anaerobic, 37 °C;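 for the amine columns active = adjusted P below 0.05 in both replicates with a change the same way and a mean fold change under 0.8 or over 1.25; inactive = the rest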
# [1] = tested on: Clostridium sporogenes DSM 1664; assay: growth (OD595) fold change vs plate DMSO controls (fold change (ratio)); higher = more growth
# How it was run: (§1)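 Shaken 96-well cultures in mGAM, grown anaerobically for 27 h at 37 °C, were read at 595 nm. OD came from blank-subtracted readings, corrected for background with 20 µM compound solutions in water and scaled by a calibration factor of 5. Growth is the fold change versus the plate's median DMSO control. Values average 2 biological replicates, and any fold change above 1.5 is NA.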
# [2] = tested on: Escherichia coli IAI1; assay: as above
# How it was run: as §1
# [3] = tested on: Klebsiella aerogenes DSM 30053; assay: as above
# How it was run: as §1
# [4] = tested on: Ruminococcus gnavus DSM 108212; assay: as above
# How it was run: as §1
# [5] = tested on: Klebsiella aerogenes DSM 30053; assay: fold change of Histamine concentration vs plate DMSO controls (fold change (ratio)); higher = more amine produced, active = hit call of the paper (significant change in both replicates, either direction)
# How it was run: (§2)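 Using LC–triple-quadrupole MS with dynamic MRM, amines were quantified against external calibration curves and corrected for drift within each batch. Samples were whole anaerobic mGAM cultures of four gut strains, grown 27 h at 37 °C from OD 0.1 before 1:1 dilution, extracted with cold acetonitrile/methanol containing 0.1% formic acid and centrifuged. Compounds were present at 20 µM final (sweeteners at 50 µM final). The numbers are fold changes versus plate DMSO controls, each the mean of 2 biological replicates.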
# [6] = tested on: Clostridium sporogenes DSM 1664; assay: fold change of Tryptamine concentration vs plate DMSO controls (fold change (ratio)); higher = more amine produced, active = hit call of the paper (significant change in both replicates, either direction)
# How it was run: as §2
# [7] = tested on: Ruminococcus gnavus DSM 108212; assay: as above
# How it was run: as §2
# [8] = tested on: Escherichia coli IAI1; assay: fold change of Putrescine concentration vs plate DMSO controls (fold change (ratio)); higher = more amine produced, active = hit call of the paper (significant change in both replicates, either direction)
# How it was run: as §2
# [9] = tested on: Klebsiella aerogenes DSM 30053; assay: as above
# How it was run: as §2
# [10] = tested on: Escherichia coli IAI1; assay: fold change of Cadaverine concentration vs plate DMSO controls (fold change (ratio)); higher = more amine produced, active = hit call of the paper (significant change in both replicates, either direction)
# How it was run: as §2
# [11] = tested on: Klebsiella aerogenes DSM 30053; assay: as above
# How it was run: as §2
# [12] = tested on: Ruminococcus gnavus DSM 108212; assay: fold change of 2-Phenylethylamine concentration vs plate DMSO controls (fold change (ratio)); higher = more amine produced, active = hit call of the paper (significant change in both replicates, either direction)
# How it was run: as §2
Compound,growth [1],growth [2],growth [3],growth [4],fold change of Histamine concentration [5],fold change of Tryptamine concentration [6],fold change of Tryptamine concentration [7],fold change of Putrescine concentration [8],fold change of Putrescine concentration [9],fold change of Cadaverine concentration [10],fold change of Cadaverine concentration [11],fold change of 2-Phenylethylamine concentration [12]
CCCNC(C)C(=O)Nc1ccccc1C (stereo not drawn) [Prilocaine hydrochloride] (20 µM),0.947,0.973,1.02,0.708,1.07 (inactive),0.934 (inactive),1.02 (inactive),1.01 (inactive),1.02 (inactive),0.993 (inactive),0.988 (inactive),1 (inactive)
CO[C@H]1C[C@H](O[C@H]2[C@H](C)[C@@H](O[C@@H]3O[C@H](C)C[C@H](N(C)C)[C@H]3OC(C)=O)[C@@H](C)C[C@@]3(CO3)C(=O)[C@H](C)[C@@H](OC(C)=O)[C@@H](C)[C@@H](C)OC(=O)[C@@H]2C)O[C@@H](C)[C@@H]1OC(C)=O [Troleandomycin] (20 µM),0.0017,0.966,1.03,0.456,0.976 (inactive),0.0831 (active),0.676 (active),1.01 (inactive),0.987 (inactive),1 (inactive),1.01 (inactive),0.769 (active)
Nc1ncnc2c1ncn2[C@@H]1O[C@H](CO)[C@@H](O)[C@@H]1O [Vidarabine] (20 µM),1.1,1.07,0.99,0.857,1.05 (inactive),0.947 (inactive),0.935 (inactive),1.11 (inactive),1.02 (inactive),0.957 (inactive),0.989 (inactive),0.976 (inactive)
CC(=O)NCCCS(=O)(=O)O [Acamprosate calcium] (20 µM),1.08,0.999,0.963,0.795,1.02 (inactive),1.02 (inactive),0.996 (inactive),0.995 (inactive),1.02 (inactive),0.983 (inactive),1 (inactive),0.996 (inactive)
Nc1cc(C(Cl)=C(Cl)Cl)c(S(N)(=O)=O)cc1S(N)(=O)=O [Clorsulon] (20 µM),1.04,0.963,0.957,0.922,1.15 (inactive),0.998 (inactive),1.02 (inactive),1.02 (inactive),1.03 (inactive),0.981 (inactive),0.978 (inactive),1.01 (inactive)
O=C1CC[C@@H](C(=O)N2CSC[C@H]2C(=O)O)N1 [Pidotimod] (20 µM),1.31,0.987,1.02,1.09,0.983 (inactive),0.982 (inactive),1.02 (inactive),0.979 (inactive),0.992 (inactive),1.01 (inactive),0.999 (inactive),1.04 (inactive)
CCCCC1C(=O)N(c2ccccc2)N(c2ccc(O)cc2)C1=O (stereo not drawn) [Oxyphenbutazone] (20 µM),1.01,1,1.2,1.09,0.888 (inactive),1.3 (inactive),1.14 (inactive),1.21 (inactive),0.877 (inactive),0.973 (inactive),1.14 (inactive),1.23 (inactive)
CC(COc1ccccc1)NC(C)C(O)c1ccc(O)cc1 (stereo not drawn) [Isoxsuprine hydrochloride] (20 µM),1.07,1,1,1.01,0.819 (inactive),1.05 (inactive),0.977 (inactive),1.05 (inactive),1 (inactive),0.927 (inactive),1.03 (inactive),0.966 (inactive)
C[C@H](CCC(=O)O)[C@H]1CC[C@H]2[C@@H]3[C@@H](O)C[C@@H]4C[C@H](O)CC[C@]4(C)[C@H]3CC[C@]12C [Urosiol] (20 µM),0.969,1.05,1.06,1.02,0.998 (inactive),1.08 (inactive),1.08 (inactive),1.01 (inactive),0.961 (inactive),0.954 (inactive),1.05 (inactive),1.1 (inactive)
COc1cc(C)nc(-n2nc(C)cc2OC)n1 [Epirizole] (20 µM),0.918,0.98,1,0.89,1.02 (inactive),1.04 (inactive),0.971 (inactive),0.949 (inactive),1.02 (inactive),1.01 (inactive),1.02 (inactive),1.02 (inactive)
CCOc1cc(CC(=O)N[C@@H](CC(C)C)c2ccccc2N2CCCCC2)ccc1C(=O)O [Repaglinide] (20 µM),1.11,1.2,0.993,0.81,0.982 (inactive),1.18 (inactive),1.09 (inactive),1.14 (inactive),0.966 (inactive),1.01 (inactive),1.03 (inactive),1.13 (inactive)
CC(C)(C)C(O)/C=C/c1ccc2c(c1)OCO2 (stereo not drawn) [Stiripentol] (20 µM),1.04,1.03,1,0.89,1.03 (inactive),0.927 (inactive),1.04 (inactive),1.01 (inactive),1.01 (inactive),1.03 (inactive),0.985 (inactive),0.981 (inactive)
NS(=O)(=O)c1cc2c(cc1Cl)NC(Cc1ccccc1)NS2(=O)=O (stereo not drawn) [Benzylhydrochlorothiazide] (20 µM),1.04,1.05,0.986,0.982,0.96 (inactive),1.05 (inactive),1.06 (inactive),1.06 (inactive),0.971 (inactive),0.887 (inactive),1.01 (inactive),1.07 (inactive)
C[C@]12C=CC(=O)C=C1CC[C@@H]1[C@@H]2[C@@H](O)C[C@@]2(C)[C@H]1CC[C@]2(O)C(=O)CO [Prednisolone] (20 µM),0.973,0.997,1,0.987,1.02 (inactive),1.03 (inactive),0.942 (inactive),0.997 (inactive),1 (inactive),0.997 (inactive),1 (inactive),0.815 (inactive)
CN(C)CCOc1ccc(/C(=C(/CCCl)c2ccccc2)c2ccccc2)cc1 [Toremifene] (20 µM),1.18,1.1,1.15,0.943,0.943 (inactive),1.02 (inactive),0.647 (active),0.998 (inactive),0.975 (inactive),0.98 (inactive),1.04 (inactive),0.871 (inactive)
"Cc1c(O)c(=O)n(-c2ccccc2)n1C [Antipyrine, 4-hydroxy] (20 µM)",1.04,1.02,1.02,0.689,0.913 (inactive),0.985 (inactive),0.987 (inactive),1.01 (inactive),0.956 (inactive),0.973 (inactive),1.01 (inactive),0.932 (inactive)
O=C1c2c(O)ccc(O)c2C(=O)c2c(NCCNCCO)ccc(NCCNCCO)c21 [Mitoxantrone dihydrochloride] (20 µM),0.733,0.831,1.02,1.24,0.924 (inactive),1.01 (inactive),0.978 (inactive),0.999 (inactive),1.02 (inactive),0.988 (inactive),1.04 (inactive),0.958 (inactive)
NC[C@H]1O[C@H](O[C@H]2[C@H](O)[C@@H](O[C@H]3O[C@H](CO)[C@@H](O)[C@H](N)[C@H]3O)[C@H](N)C[C@@H]2N)[C@H](N)C[C@@H]1O [Tobramycin] (20 µM),1.09,0.95,0.772,0.73,0.65 (active),1.13 (inactive),0.946 (inactive),0.911 (inactive),0.922 (inactive),0.889 (inactive),0.978 (inactive),0.941 (inactive)
N[C@H](Cc1ccccc1)C(=O)O [D-phenylalanine] (20 µM),1.13,1.02,0.991,0.917,0.946 (inactive),1.1 (inactive),0.973 (inactive),1.06 (inactive),1.02 (inactive),0.961 (inactive),1.01 (inactive),0.968 (inactive)
CCOC(=O)c1ccc(C#Cc2ccc3c(c2)C(C)(C)CCS3)nc1 [Tazarotene] (20 µM),1.02,0.951,0.961,0.972,1.02 (inactive),1.17 (inactive),1.22 (inactive),0.958 (inactive),0.977 (inactive),0.942 (inactive),1.04 (inactive),1.22 (inactive)
COc1ccc(CN2CCN(C(c3ccc(F)cc3)c3ccc(F)cc3)CC2)c(OC)c1OC [Lomerizine dihydrochloride] (20 µM),1.02,1.08,1.04,0.769,0.983 (inactive),1.08 (inactive),0.781 (inactive),1.09 (inactive),1.01 (inactive),0.984 (inactive),1.01 (inactive),0.87 (inactive)
CN[C@@H]1CCc2[nH]c3ccc(C(N)=O)cc3c2C1 [Frovatriptan succinate] (20 µM),1.12,0.98,0.991,1.01,1.05 (inactive),0.957 (inactive),0.964 (inactive),1.03 (inactive),1 (inactive),1.03 (inactive),0.984 (inactive),0.945 (inactive)
Cc1cccc(C)c1NC(=O)CC12CCCN1CCC2 [Pilsicainide Hydrochloride] (20 µM),0.937,1.04,1.01,1.04,0.986 (inactive),0.995 (inactive),1.05 (inactive),1.05 (inactive),0.984 (inactive),1.03 (inactive),0.98 (inactive),1.06 (inactive)
CCC(=O)O[C@]1(C(=O)SCF)[C@H](C)C[C@H]2[C@@H]3C[C@H](F)C4=CC(=O)C=C[C@]4(C)[C@@]3(F)[C@@H](O)C[C@@]21C [Fluticasone propionate] (20 µM),0.911,0.976,1.03,0.998,1.04 (inactive),0.989 (inactive),0.935 (inactive),0.994 (inactive),1.01 (inactive),0.995 (inactive),1.01 (inactive),0.931 (inactive)
